Most compounds without a hit are left out; they make up all but 3.4% or so of the library.
FBW7 activator: activators of human E3 ligase FBW7 | AlphaScreen FBW7–phospho-cyclin E peptide binding, activator screen | normalized activity (activation), % at 26.1 µM | 0.13% of 650,000 active; in the data active = normalized activity above about 1.9%;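 also: purified mutant Fbw7 with reduced substrate affinity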
Target sequence (Q969H0 whole entry, looked up): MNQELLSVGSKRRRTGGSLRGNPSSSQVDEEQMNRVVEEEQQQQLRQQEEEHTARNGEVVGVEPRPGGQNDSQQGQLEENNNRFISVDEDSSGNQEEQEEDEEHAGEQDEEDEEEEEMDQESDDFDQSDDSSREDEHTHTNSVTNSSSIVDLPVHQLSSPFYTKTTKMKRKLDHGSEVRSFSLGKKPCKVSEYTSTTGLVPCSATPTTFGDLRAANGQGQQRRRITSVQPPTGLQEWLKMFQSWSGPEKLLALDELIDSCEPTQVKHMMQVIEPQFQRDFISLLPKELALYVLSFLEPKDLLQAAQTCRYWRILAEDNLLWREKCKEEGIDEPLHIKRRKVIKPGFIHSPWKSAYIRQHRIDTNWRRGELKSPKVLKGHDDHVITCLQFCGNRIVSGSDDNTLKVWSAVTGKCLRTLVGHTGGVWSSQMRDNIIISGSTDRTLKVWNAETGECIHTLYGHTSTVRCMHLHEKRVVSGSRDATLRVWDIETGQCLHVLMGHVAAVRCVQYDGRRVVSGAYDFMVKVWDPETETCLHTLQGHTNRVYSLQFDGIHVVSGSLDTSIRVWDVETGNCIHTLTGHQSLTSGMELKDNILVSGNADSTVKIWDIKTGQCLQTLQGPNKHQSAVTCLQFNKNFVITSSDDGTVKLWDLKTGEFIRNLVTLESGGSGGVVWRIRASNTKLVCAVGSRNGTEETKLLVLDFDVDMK
GPR151 activ: human GPR151 activation; Q8TDV0; activation, % at 11.2 µM; AID 1508602; PathHunter beta-arrestin GPR151 cells, luminescence; 1% of 650,000 active; in the data active = activation above about 4.9%;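 also: 0% = median of compound wells and 100% = cells with positive control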
MITF primary: inhibitors of human MITF; AlphaScreen MITF homodimerization, bead proximity signal; O75030; AID 1259374; inhibition, % at 2.6 µM; 0.91% of 650,000 active; in the data active = inhibition above about 50%;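 also: 0% = vehicle wells with protein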
TEAD-YAP inh: TEAD-YAP interaction inhibition | HEK-TIYL cells, TEAD-Gal4/YAP UAS-luciferase luminescence | inhibition, % at 9.12 µM | 1.4% of 640,000 active; in the data active = inhibition above about 32%;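 also: 0% = median of test compound wells and 100% = reference inhibitor wells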
GPR151 confirm: human GPR151 activation, confirmation screen; shares compounds with GPR151 activ; GPR151 PathHunter beta-arrestin cells, luminescence, 90 min; % of EA-reagent control over plate median; activation, % at 11.2 µM; 6,700 tested, under 10 active;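 active = mean percent activation across replicates above the confirmation screen cutoff of 4.91%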
GPR119 ag: counter-screen for GPR151 activators: effect on human GPR119. activation, % at 11.2 µM. shares compounds with GPR151 activ. 0.3% of 6,700 active. GPR119 PathHunter beta-arrestin cells, luminescence, 90 min; 0 = compound-well median, 100 = enzyme-acceptor control;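 active = mean percent activation in the counterscreen above 29.09%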;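 also: counterscreen on off-target GPR119 to flag nonselective hits from the GPR151 activator screen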
Active calls of the source: *; . = no result shown.

SMILES | FBW7 activator | GPR151 activ | MITF primary | TEAD-YAP inh | GPR151 confirm | GPR119 ag
COC(=O)c1ccccc1NC(=O)CN(c1cc(OC)ccc1OC)S(C)(=O)=O | 0 | 5.6* | -6 | -7 | 0 | 8
CCOc1ccc(CNC(=O)Cn2ncn3c(cc4sc(CC)cc43)c2=O)cc1 | 0 | 1 | -7 | -3 | . | .
O=C1C(=O)N(CCc2ccccc2)c2ccc(Br)cc21 | 0 | 1 | 17 | 27 | . | .
CCCCN(Cc1ccco1)C(=O)Cn1ncc2c1-c1ccccc1OC2 | 0 | 2 | 9 | 15 | . | .
CCOC(=O)c1c(NC(=O)CSc2nnc(CNC(=O)Cc3ccccc3)n2-c2cccc(C(F)(F)F)c2)sc2c1CCC2 | 0 | -1 | 0 | -6 | . | .
O=C(NCc1cccc(F)c1)C1CC2CCCN2C12C(=O)Nc1ccccc12 (stereo not given) | 0 | 4 | 3 | 7 | . | .
CCOc1ccc(S(=O)(=O)NC2CCCCC2)cc1 | 0 | 5.3* | 12 | 4 | -1 | -6
COc1ccccc1C(=O)NC(=S)Nc1ccc(Br)c(C)n1 | 0 | 5.2* | 10 | -3 | 0 | 4
Cc1cc(NC(=O)Cc2ccc(F)cc2)ccc1N1CCCC1=O | 0 | 5.0* | 17 | 1 | 0 | 0
O=C(CSc1ncccn1)NCc1cccc(C(F)(F)F)c1 | 0 | 5.8* | 4 | -26 | 0 | -9
C(=N\Nc1nn[nH]n1)/c1ccc2c(c1)OCO2 | 0 | 0 | 2 | -11 | . | .
O=C(NNC(=O)c1ccncc1)Nc1ccc(Cl)c(Cl)c1 | 0 | -2 | -3 | -5 | . | .
O=C1NC(c2cccnc2)C(C(=O)c2cccs2)=C1O (stereo not given) | 0 | 6.1* | 27 | 0 | -1 | -12
O=C(C1CCCN(Cc2cccc(F)c2)C1)N1CCCCCC1 (stereo not given) | 0 | 0 | 48 | 5 | . | .
COc1cc(OC)c(OC)cc1CN1CCSCC1 | 0 | 0 | 40 | -5 | . | .
CCN(CC(=O)NC(C)C)Cc1csc(-c2ccccc2Cl)n1 | 0 | -1 | 2 | -7 | . | .
CCCCOC(=O)c1ccc(NC(=O)c2ccc(C3CCCCC3)cc2)cc1 | 0 | 7.2* | 0 | 33* | 0 | 1
CS(=O)(=O)N(CC(=O)N1CCN(c2ccccc2)CC1)Cc1ccc(Cl)cc1 | 1 | 5.0* | -2 | -1 | 0 | -1
O=C1CCCN1CCCNc1nc(-c2csc3ccccc23)nc2c1ncn2-c1ccccc1 | 0 | 5.8* | 0 | 11 | 0 | -5
Cc1ccc(-c2nc(C3CCCN3C(=O)CCCC(=O)O)n3ccccc23)cc1 (stereo not given) | -1 | 5.5* | 4 | -13 | 0 | -2
Cc1cc(C)cc(C(=O)O/N=C(\N)c2ccccn2)c1 | 0 | -1 | 15 | -44 | . | .
O=C(/C=C\c1ccc([N+](=O)[O-])cc1)Nc1nnc(-c2cccs2)o1 | 0 | 6.7* | -5 | -5 | -1 | 1
O=C(CSc1n[nH]c(=O)n1C1CC1)NCc1ccc2c(c1)OCO2 | 0 | 6.3* | -12 | 17 | 0 | 0
O=S(=O)(c1ccc2oc(-c3ccc(Cl)cc3)nc2c1)c1ccc2oc(-c3ccc(Cl)cc3)nc2c1 | 0 | 5.7* | 11 | 4 | 1 | -1
CCc1cc(C(=O)Cc2ccc3c(c2)OCCCO3)c(O)cc1OC | 0 | 5.2* | -6 | -3 | -2 | -15
SMILES | FBW7 activator | GPR151 activ | MITF primary | TEAD-YAP inh | GPR151 confirm | GPR119 ag
OCc1cccc(-c2cnc3c(NCc4cccnc4)nccn23)c1 | 2 | -2 | 2 | -5 | . | .
CC(=O)c1ccc(N2CCN(C(=S)Nc3cccc([N+](=O)[O-])c3)CC2)cc1 | 0 | 5.2* | 1 | -12 | 0 | 0
O=C(NC1CCC(NC(=O)c2cccc(F)c2)CC1)c1cccc(F)c1 (stereo not given) | 0 | 9.4* | -1 | 4 | 0 | -5
COC(=O)c1ccccc1NC(=O)CN(c1ccc(OC)cc1OC)S(C)(=O)=O | 0 | 9.5* | -1 | 12 | -1 | 0
CC(C)CC(=O)Nc1nn2c(COc3ccccc3)nnc2s1 | 0 | 0 | -2 | -3 | . | .
CCOC(=O)c1c(C)n(C)c2ccc(OC(=O)c3cc([N+](=O)[O-])cc([N+](=O)[O-])c3)cc12 | 1 | -2 | 37 | -20 | . | .
COc1ccc(NC(=O)Nc2ccc(F)cc2F)c([N+](=O)[O-])c1 | 0 | 5.0* | -10 | -14 | 0 | 6
CCCNc1cc(C)nc(Nc2ccccc2)n1 | 0 | 14* | 8 | -23 | 0 | -3
OCC1CCCN1c1nc(NCc2nc3ccccc3[nH]2)c2ncn(Cc3ccc(C(F)(F)F)cc3)c2n1 (stereo not given) | 0 | -1 | 8 | 23 | . | .
CCOc1cc(C2CC(=O)NC3=C2C(=O)CC(c2ccc(OC)c(OC)c2)C3)ccc1O (stereo not given) | 0 | 6.3* | 17 | -1 | 0 | 1
COC(=O)c1c(C)oc2c1cc(NS(=O)(=O)c1ccccc1)c1ccccc12 | 0 | 2 | 0 | 4 | . | .
O=C(O)c1ccc(NS(=O)(=O)c2cc(C(=O)O)ccc2Br)cc1 | 0 | 5.6* | -8 | -2 | 0 | -4
CCOC(=O)c1c(C)[nH]c(C(=O)N/N=C\c2ccccc2)c1C | 0 | -1 | 18 | 18 | . | .
COc1cccc(NC(=O)C(=O)N/N=C(\C)CC(=O)NC2CCCCCCC2)c1 | 0 | -3 | 3 | -50 | . | .
CCOC(=O)c1nnc(Cc2ccc([N+](=O)[O-])cc2)o1 | 0 | 1 | 14 | -4 | . | .
COc1cc(/C=N/NC(=O)c2ccccn2)ccc1OC(C)=O | 0 | -2 | 6 | -51 | . | .
Cc1ccccc1OCC(=O)N(C(C)C)C(C)C | 0 | 8.9* | 5 | 13 | 0 | 7
O=C(Cn1cnc2ccccc2c1=O)NCCC(=O)N1CCN(Cc2ccc3c(c2)OCO3)CC1 | 0 | 5.4* | -31 | 6 | 0 | 16
Cc1ccccc1NC(=O)Cn1nnc(S(=O)(=O)c2ccc(Cl)cc2)c1N | 0 | 0 | -4 | -2 | . | .
COc1cccc(NC(=O)CN(C2=NC3CS(=O)(=O)CC3S2)c2ccccc2F)c1 (stereo not given) | 0 | 5.0* | 4 | 4 | 0 | -7
Cc1cc(C)c(OCCOCCNC(C)(C)C)c(Cl)c1 | 1 | -1 | 43 | -5 | . | .
Cc1ccc(S(=O)(=O)C(CNC(=O)C(=O)Nc2ccc(F)cc2)c2ccco2)cc1 (stereo not given) | 0 | 5 | 7 | -9 | . | .
CCCCCC(=O)N/N=C/c1cccc(OC)c1 | 0 | 5.2* | 10 | -9 | 0 | -3
O=S(=O)(c1ccc(N2CCc3ccccc3C2)cc1)N1CCCC1 | 0 | 0 | -5 | -8 | . | .
O=C(CCCCn1c(=O)c2ccccc2n(Cc2ccc(F)cc2Cl)c1=O)NCc1cccs1 | 0 | -1 | -7 | -6 | . | .
O=C(Nc1nc(-c2cc3ccccc3oc2=O)cs1)c1ccc(S(=O)(=O)N2CCc3ccccc32)cc1 | 0 | 5.0* | -5 | -19 | 0 | 4
